Measurements as given in PubChem BioAssay (NCI).
This is part of a sample that, as a whole, favours compounds with a hit. Of some 83,000 tested, about 20% had one in any assay.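 Method: cells in 96-well plates; compound added at one concentration; 48 h incubation; percent growth measured; values under 10 scored active.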 A number with no mark means an inactive call. Calls of active or inactive are those of the source.

test system: SF-539 CNS; test: NCI-60 one-dose screen, 48 h (100 = growth as untreated, 0 = no growth, -100 = all killed); conditions: 10 µM unless noted

SMILES	growth
O=C1C(Cl)=C(NCCCN2CCOCC2)C(=O)c2ccccc21	125%
COC(=O)c1cc(-c2ccc(C)cc2)n(C(=O)CSc2nc3sc(C(N)=O)c(C)c3c(=O)n2Cc2ccccc2)n1	104%
COc1cccc(OC)c1OC(=O)c1ccccc1	99.1%
Oc1ccc2ccccc2c1C1NN=C(c2ccccc2)S1 (stereo unspecified)	12%
CCCCC/C=C\C/C=C/CCCCCCCCNC(=O)Nc1ccc([N+](=O)[O-])cc1	107%
Clc1ccc(Nc2ccnc(N3CCN(c4ccnc5cc(Cl)ccc45)CC3)n2)cc1	62.2%
Cc1ccc(S(=O)(=O)N(c2ccc(Cl)cc2)c2ccc(Br)cc2C(=O)O)cc1	102%
CCN1CCN(C(=S)SCC(=O)Nc2nc3ccc(OC)cc3s2)CC1	109%
Cn1c2ccccc2c2nn(Cc3ccccc3)c(=O)nc21	99.7%
Clc1ccc2c(N3CCN(c4ccnc(NC5CCCCC5)n4)CC3)ccnc2c1	53.5%
Cn1c2ccccc2c2nn(C(=O)c3ccccc3)c(=O)nc21	106%
COc1ccc(OC2=C(C#N)C(=N)N3c4ccccc4Sc4ccccc4C3N2)cc1 (stereo unspecified)	91.5%
NC(=S)N/N=C1\c2ccccc2-c2c(F)c(F)c(F)c(F)c21	96.1%
NC(=O)c1cc(I)ccc1NC(=O)COc1ccc(Cl)cc1Cl	97%
CCC12CCC3c4ccc(O)cc4CCC3C1CC(O)C2O (stereo unspecified)	80.6%
O=C1NC(=O)C(CSc2ccccc2)(c2ccccc2)N1 (stereo unspecified)	113%
C=C(C)COC(=O)c1ccccc1C(=O)OCC1(C)CO1 (stereo unspecified)	101%
COc1ccc(NC(=O)COc2ccccc2)c(C(N)=O)c1	-46.8% (active)
O=c1nc(NO)[nH]c(=O)n1Cc1ccc(F)cc1	102%
NC(=O)c1cc(I)ccc1NC(=O)COc1ccccc1	-33.6% (active)

SMILES	growth
O=C(Nc1ccccc1O)c1ccc(NS(=O)(=O)c2cccc3cccnc23)cc1	41.4%
CC(=O)OC[C@H](O)[C@@]1(O)CC[C@H]2[C@@H]3CCC4=CC(=O)CC[C@]4(C)[C@H]3[C@@H](O)C[C@@]21C	100%
COc1cc(NC(=O)COc2ccccc2)c(C(N)=O)cc1OC	-23.9% (active)
COc1ccc(Nc2[nH]n(C3=Nc4ccccc4Sc4ccccc43)c(=O)c2C#N)cc1	45.6%
COc1c(Cl)ccc2c(-c3nc4cc(Cl)c(F)cc4s3)cc(=O)oc12	90%
Cn1c2ccc(Cl)cc2c2nn(C(=O)c3ccccc3)c(=O)nc21	99.9%
CC(=O)Nc1ccc(S(=O)(=O)N/N=C\c2ccc(Cl)c(Cl)c2)cc1	111%
COc1ccc(/C=C(\C#N)c2ccc(OC)cc2)cc1	79.7%
CCCCNNC(=O)c1ccc(Br)cc1	61.4%
CC(=O)c1cc(C)c(OC(=O)c2ccccc2)c(C)c1	100%
Clc1nc(-c2ccccn2)nc2sc3c(c12)CCCCCC3	97.3%
Cc1ccc(C(=O)Nc2ccccc2N)cc1	68.1%
Oc1ccccc1/C=N/Nc1nc2ccccc2s1	44.6%
COc1cccc(OC(=O)c2ccccc2)c1OC(=O)c1ccccc1	92%
COC(=O)c1ccc(C(=O)Nc2ccccc2N)cc1	64.9%
CCSc1nnc2c3cc(Br)ccc3n(C)c2n1	106%
N#CCCN1CCN(CCC#N)C1=S	101%
COC(=O)/C=C1/CCC2C3CCC4=CC(=O)C(Br)CC4(C)C3C(=O)CC12C (stereo unspecified)	97.4%
NC(=O)c1cc(Cl)ccc1NC(=O)COc1ccccc1	18.2%
CN1CCN(CCCn2c3c(sc4ncccc43)c(=O)n3nnc(-c4ccccc4)c23)CC1	-96% (active)

test system: UACC-257 melanoma; test: as above; conditions: 10 µM unless noted

SMILES	growth
O=C1C(Cl)=C(NCCCN2CCOCC2)C(=O)c2ccccc21	73.3%
COC(=O)c1cc(-c2ccc(C)cc2)n(C(=O)CSc2nc3sc(C(N)=O)c(C)c3c(=O)n2Cc2ccccc2)n1	106%
COc1cccc(OC)c1OC(=O)c1ccccc1	99.5%
Oc1ccc2ccccc2c1C1NN=C(c2ccccc2)S1 (stereo unspecified)	-6.81% (active)
CCCCC/C=C\C/C=C/CCCCCCCCNC(=O)Nc1ccc([N+](=O)[O-])cc1	98.9%
Clc1ccc(Nc2ccnc(N3CCN(c4ccnc5cc(Cl)ccc45)CC3)n2)cc1	81.7%
Cc1ccc(S(=O)(=O)N(c2ccc(Cl)cc2)c2ccc(Br)cc2C(=O)O)cc1	101%
CCN1CCN(C(=S)SCC(=O)Nc2nc3ccc(OC)cc3s2)CC1	117%
Cn1c2ccccc2c2nn(Cc3ccccc3)c(=O)nc21	101%
Clc1ccc2c(N3CCN(c4ccnc(NC5CCCCC5)n4)CC3)ccnc2c1	0.862% (active)
Cn1c2ccccc2c2nn(C(=O)c3ccccc3)c(=O)nc21	118%
COc1ccc(OC2=C(C#N)C(=N)N3c4ccccc4Sc4ccccc4C3N2)cc1 (stereo unspecified)	115%
NC(=S)N/N=C1\c2ccccc2-c2c(F)c(F)c(F)c(F)c21	23.1%
NC(=O)c1cc(I)ccc1NC(=O)COc1ccc(Cl)cc1Cl	89.6%
CCC12CCC3c4ccc(O)cc4CCC3C1CC(O)C2O (stereo unspecified)	67.4%
O=C1NC(=O)C(CSc2ccccc2)(c2ccccc2)N1 (stereo unspecified)	93.6%
C=C(C)COC(=O)c1ccccc1C(=O)OCC1(C)CO1 (stereo unspecified)	101%
COc1ccc(NC(=O)COc2ccccc2)c(C(N)=O)c1	61.7%

SMILES	growth
NC(=O)c1cc(I)ccc1NC(=O)COc1ccccc1	61.4%
O=C(Nc1ccccc1O)c1ccc(NS(=O)(=O)c2cccc3cccnc23)cc1	26.8%
CC(=O)OC[C@H](O)[C@@]1(O)CC[C@H]2[C@@H]3CCC4=CC(=O)CC[C@]4(C)[C@H]3[C@@H](O)C[C@@]21C	110%
COc1cc(NC(=O)COc2ccccc2)c(C(N)=O)cc1OC	51.3%
COc1ccc(Nc2[nH]n(C3=Nc4ccccc4Sc4ccccc43)c(=O)c2C#N)cc1	36.3%
COc1c(Cl)ccc2c(-c3nc4cc(Cl)c(F)cc4s3)cc(=O)oc12	91.6%
Cn1c2ccc(Cl)cc2c2nn(C(=O)c3ccccc3)c(=O)nc21	128%
CC(=O)Nc1ccc(S(=O)(=O)N/N=C\c2ccc(Cl)c(Cl)c2)cc1	103%
COc1ccc(/C=C(\C#N)c2ccc(OC)cc2)cc1	83.8%
CCCCNNC(=O)c1ccc(Br)cc1	16.3%
Cc1ccc(C(=O)Nc2ccccc2N)cc1	68%
Oc1ccccc1/C=N/Nc1nc2ccccc2s1	58.7%
COc1cccc(OC(=O)c2ccccc2)c1OC(=O)c1ccccc1	87%
COC(=O)c1ccc(C(=O)Nc2ccccc2N)cc1	75.7%
CCSc1nnc2c3cc(Br)ccc3n(C)c2n1	105%
N#CCCN1CCN(CCC#N)C1=S	99.8%
NC(=O)c1cc(Cl)ccc1NC(=O)COc1ccccc1	84.4%
CN1CCN(CCCn2c3c(sc4ncccc43)c(=O)n3nnc(-c4ccccc4)c23)CC1	99.2%
